In PubChem BioAssay AID431 (Sanford-Burnham Center for Chemical Genomics, 2006):
About 1,100 (1.7%) of roughly 63,000 compounds were called active. The list comes from a sample in which actives are over-represented; it also holds similar structures and randomly drawn compounds. Entries with a potency or affinity are not part of this list. Values without a mark were called inactive.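 Rule for the calls: active = compounds whose percent cytotoxicity in the single-dose primary screen, scaled between solvent and toxic-drug controls, exceeds 50; inactive = the rest.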

experiment: viability loss of HPDE-C7K cells – cell-based, fluorescence, HTS, primary screen (AID 431); conditions: HPDE-C7K KRASV12 cells, Alamar Blue viability, 48 h; at 10 µM; active compounds read high;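 note: 0% = DMSO solvent wells and 100% = doxorubicin-treated wells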

Row | SMILES | cytotoxicity
1 | COCCn1c(SCC(=O)Nc2nc(C)c(Cl)cc2Cl)nc2ccccc21 | -6.8%
2 | COc1ccc(OCCCC(=O)Nc2ccc3c(c2)OCCO3)cc1 | 12.2%
3 | COC(=O)Cc1csc(N)n1 | -19.5%
4 | C=CS(=O)(=O)c1ccc(Oc2ccc(S(=O)(=O)C=C)cc2)cc1 | 94.8% (active)
5 | O=C(CSc1nc(-c2ccco2)cc(C(F)(F)F)n1)Nc1cccnc1 | -0.8%
6 | CCCNC(=O)Nc1cc(OCC)c(N2CCOCC2)cc1OCC | 2.8%
7 | Cc1ccc2nc(-c3ccccn3)cc(C(=O)N3CCN(c4ncccn4)CC3)c2c1 | 13.2%
8 | O=C(NCCCN1CCN(c2ccccc2F)CC1)Nc1ccc(F)cc1 | -10.3%
9 | COc1cc(-c2nnc3sc(-c4cccs4)nn23)cc(OC)c1OC | 62.9% (active)
10 | NC(=O)C1CCN(c2ncnc3c2c(-c2ccccc2)cn3-c2ccccc2)CC1 | -9%
11 | Cn1c(=O)[nH]c(=O)c2c1nc(CN1CCN(c3cccc(Cl)c3)CC1)n2CCCc1ccccc1 | 6%
12 | O=C(CSc1nnc(-c2c[nH]c3ccccc23)o1)N(Cc1ccccc1)c1ccc(F)cc1 | 53.4% (active)
13 | Cc1ccc(-n2nnnc2SCC(=O)Nc2c(C)n(C)n(-c3ccccc3)c2=O)cc1 | -3.4%
14 | COc1ccc(C(=O)/C=C/Nc2c(C)n(C)n(-c3ccccc3)c2=O)cc1OC | 20.1%
15 | FC(F)(F)c1cc(-c2ccco2)nc(-n2nnc3ccccc32)n1 | 3.9%
16 | CC1CCCCN1S(=O)(=O)c1ccc(NC(=O)c2cccs2)cc1 (stereo not given) | 57.2% (active)
17 | c1ccc(CNc2ncnc3c2cnn3-c2ccccc2)cc1 | 36%
18 | Cn1c(=O)c2cc(S(=O)(=O)N3CCN(c4cccc(C(F)(F)F)c4)CC3)ccc2n(C)c1=O | -3.4%
19 | CCOc1cccc2cc(-c3nnc(-c4ccccc4)o3)c(=O)oc12 | -3.1%
20 | CCOC(=O)C1=C(C)OC(N)=C(C#N)C1c1ccc(OC)c(C)c1OC (stereo not given) | 2.9%
21 | C=CCSC1=N/C(=C\c2cc(OC)c3c(c2)OCO3)C(=O)S1 | 16.5%
22 | Cc1ccc(S(=O)(=O)C(C#N)c2nc3ccccc3nc2N2CCCCC2)cc1 (stereo not given) | 0.6%

Row | SMILES | cytotoxicity
23 | CC1=C(C)C(=O)NC(Nc2nc(C)c3cc(C)cc(C)c3n2)N1 (stereo not given) | 90.8% (active)
24 | CCc1nnc(NC(=O)CSc2nnc(-c3ccccc3OC)n2-c2ccccc2)s1 | -6.6%
25 | Cc1c(Cl)cccc1Nc1ccccc1C(=O)O | 46%
26 | Cc1ccc(S(=O)(=O)C(C#N)c2nc3ccccc3nc2N2CC(C)OC(C)C2)cc1C (stereo not given) | 76.5% (active)
27 | COc1ccc(CCNc2nc(N3CCCCC3)nc(N3CCCCC3)n2)cc1OC | 45.3%
28 | CC(C)N1C(=O)C2C(C(=O)NC3CCCCC3)C3C=CC2(O3)C1C(=O)NC1CCCCC1 (stereo not given) | 13.7%
29 | COc1cc(C2CC(=O)C=C(O)C2)cc(OC)c1OC (stereo not given) | -10%
30 | CSc1nc(N)nc(SCC(=O)c2ccc(C)cc2)c1C#N | -1%
31 | Cc1nc(Sc2nnnn2C)c2c3c(sc2n1)CCC3 | 68.5% (active)
32 | O=C(Nc1ccc(F)c(F)c1)NC1CCCCC1 | -0.5%
33 | O=C(NC1CCCC1)C(c1cccs1)N(C(=O)c1ccno1)c1ccccc1 (stereo not given) | 2.6%
34 | Cn1c(Sc2nc3ccccc3n2C)nc2ccccc21 | 21.7%
35 | CCCn1nnc(NC(=O)c2cc3ccccc3o2)n1 | -13.2%
36 | O=C1CCC(=O)N1c1cccc(-c2nc3ccccc3o2)c1 | 1.5%
37 | COc1cccc(NC(=O)CN2CCN(S(=O)(=O)c3ccc(C(C)C)cc3)CC2)c1 | -4.2%
38 | O=C(Cn1c(=O)sc2ccccc21)NCCOc1ccccc1F | -11.5%
39 | C=C(C)Cn1c(Sc2nc3ccccc3[nH]2)nc2c1c(=O)[nH]c(=O)n2C | 21.2%
40 | Cc1c(C(=O)NCc2ccoc2)oc2ccc3c(c12)C(=O)CC(C)(C)O3 | 36.4%
41 | CCCCn1c2c(c3ccccc31)CCc1nonc1-2 | 14.8%
42 | CCOC(=O)c1[nH]c2c(c1C)C(=O)CC(c1ccc(OCC)c(OC)c1)C2 (stereo not given) | -1.2%
43 | COc1ccc(C2/C(=C(/O)c3ccc(C)cc3)C(=O)C(=O)N2C)cc1 (stereo not given) | -6.1%
44 | CC(C)N=c1cc2n(-c3ccc(Cl)cc3)c3ccccc3nc-2cc1Nc1ccc(Cl)cc1 | 68.8% (active)

Row | SMILES | cytotoxicity
45 | O=C(CSc1nc2ccccc2[nH]1)N1CCCCC1 | 0.6%
46 | NC(=O)c1c(NC(=O)Cc2cccs2)sc2c1CCC2 | -2.4%
47 | O=C(NCC1CCCO1)C1C2C=CC3(CN(Cc4cccs4)C(=O)C13)O2 (stereo not given) | -19.1%
48 | CCC(C)(C)n1nnnc1C(c1cc2ccc(OC)cc2[nH]c1=O)N1CCc2ccccc2C1 (stereo not given) | 35%
49 | N=c1n(Cc2ccccc2)c2ccccc2n1CC(O)COc1ccccc1 (stereo not given) | 53% (active)
50 | Cc1ccc2occ(CN3CCN(c4ccccc4)CC3)c(=O)c2c1 | -18.2%
51 | COc1ccccc1OCCNC(=O)c1cccs1 | -0.7%
52 | Cc1cc(Nc2cccc(C)c2C)n2nc(C)nc2n1 | 9%
53 | COc1ccc(-c2nc(N)nc(C)c2Oc2ccccc2Br)c(O)c1 | 92.6% (active)
54 | Cc1cc(-n2c(=O)c(C#N)cc3c(=O)n4ccccc4nc32)no1 | -4.7%
55 | CC(=O)C1=C(O)C(=O)N(Cc2ccco2)C1c1ccc(F)cc1 (stereo not given) | 8.7%
56 | C/C=C/Cn1c(SCc2ccc(C)cc2)nc2c1c(=O)[nH]c(=O)n2C | 57.9% (active)
57 | C/C(=C\C(=O)c1ccc(C)cc1)Nc1cccc(O)c1 | -15.4%
58 | CCCC(=O)N1CCN(c2ccc(NC(=O)c3cc4ccccc4o3)cc2)CC1 | -19%
59 | c1ccc2c(c1)C(=NCC1CCCO1)NC2=NCC1CCCO1 (stereo not given) | 8.3%
60 | O=S1(=O)CCC(NCC2CCCO2)C1 (stereo not given) | 6.3%
61 | COc1ccc(S(=O)(=O)Cc2ccc(C(=O)NC3CC3)o2)cc1 | -11.3%
62 | COc1ccc(CCNC(=O)CCS(=O)(=O)c2cccc3nsnc23)cc1OC | -2.7%
63 | CC(=O)c1ccc(NC(=O)C2CCCNC2=O)cc1 (stereo not given) | -14.4%
64 | Nc1c(C(=O)NC2CCCC2)c2nc3ccccc3nc2n1/N=C/c1cccnc1 | 66.8% (active)
65 | Cc1nc(N2CCN(C(=O)c3ccco3)CC2)c2c3c(sc2n1)CCC3 | 2.2%
